Here are results for 7 compounds from PubChem BioAssay (NCI).

Several values for one entry are separate records, joined by “and”; a condition that tells them apart may be missing. Equal entries are not always repeated. Compounds without any hit were thinned out: in the full panel of roughly 83,000, 20% have a hit.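 Results are percent growth after 48 hours of single-concentration exposure. 100 means growth as in untreated cells, lower positive values show inhibition; negative values down to -100 show cell death.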 Activity calls are given as the source filed them. The calls were made as follows: active = growth percent below 10; inactive = the rest.

Assay in all cases: NCI-60 one-dose screen, 48 h (100 = growth as untreated, 0 = no growth, -100 = all killed)
In one test the test system is NCI-H226 lung. The settings on record: 10 µM.
In a further test the test system is NCI-H322M lung. To be noted: 10 µM.
The next test deals with HOP-62 NSCLC. To be noted: 10 µM.
In a further test the test system is NCI-H460 lung. To be noted: 10 µM.
The next test relates to NCI-H522 lung. To be noted: 10 µM unless noted.
The test system of another test is A549/ATCC NSCLC. To be noted: 10 µM.
The next test has as its system 786-0 renal. The settings on record: 10 µM.
The subject of another test is COLO 205 colon. The settings on record: 10 µM.
The next test has as its system DU-145 prostate. To be noted: 10 µM unless noted.
A further test relates to K-562 leukemia. To be noted: 10 µM.
In another test the test system is MALME-3M melanoma. To be noted: 10 µM.
The test system of another test is MDA-MB-231 breast. To be noted: 10 µM.
The subject of another test is RXF 393 renal. To be noted: 10 µM unless noted.
The next test relates to SF-268 CNS. To be noted: 10 µM.
The test system of another test is SF-295 CNS. The settings on record: 10 µM.
A further test relates to UACC-257 melanoma. The settings on record: 10 µM.
The next test deals with M14 melanoma. The settings on record: 10 µM.
For the next test, the system named is HOP-92 NSCLC. The settings on record: 10 µM.
A further test deals with SF-539 CNS. To be noted: 10 µM.

On to `CN1CCN(CCCN2c3ccccc3Sc3ccc(C(F)(F)F)cc32)CC1`, for which the growth in the test on NCI-H226 lung was 101% (inactive); with NCI-H322M lung, 69.7% (inactive); in the test with HOP-62 NSCLC, 61.8% (inactive); with NCI-H460 lung, 33.6% (inactive); in the test with NCI-H522 lung it was 73% (inactive); in the test with A549/ATCC NSCLC, 59.4% (inactive). Further, the growth is 37.2% (inactive) with 786-0 renal; -79% (active) with COLO 205 colon; 70.4% (inactive) with DU-145 prostate; -11.9% (active) in the test with K-562 leukemia; -10.5% (active) in the test on MALME-3M melanoma; 52.7% (inactive) with MDA-MB-231 breast. Further, the growth with RXF 393 renal is 37% (inactive); in the test with SF-268 CNS, 63.5% (inactive); in the test with SF-295 CNS, 42.9% (inactive); in the test on UACC-257 melanoma, -59.5% (active); with M14 melanoma, -74% (active).
Regarding `Nc1c2ccccc2nc2ccccc12`, the growth in the test on NCI-H226 lung was 2.61% (active) and 38.7% (inactive) and 40.4% (inactive); in the test with NCI-H322M lung, 12.1% (inactive) and 36.8% (inactive) and 31.9% (inactive); in the test with HOP-62 NSCLC, 11.3% (inactive) and 52.2% (inactive) and 47.3% (inactive); in the test on NCI-H460 lung it was -11.2% (active) and 2.59% (active) and 12% (inactive); with HOP-92 NSCLC, 69.1% (inactive) and 2.79% (active); with NCI-H522 lung, -49% (active) and -11.2% (active) and 30.2% (inactive). The growth in the test with A549/ATCC NSCLC was -5.72% (active) and 20.6% (inactive) and 28.6% (inactive); with 786-0 renal it was 25.5% (inactive) and 34.8% (inactive) and 50% (inactive); in the test on COLO 205 colon, -73.8% (active) and 7.85% (active) and 12.6% (inactive); in the test with DU-145 prostate, 16.3% (inactive) and 40.9% (inactive); in the test with K-562 leukemia, 1.31% (active) and 11.9% (inactive) and 27% (inactive); in the test with MALME-3M melanoma it was 5.23% (active) and 42% (inactive) and 34% (inactive). The growth in the test with MDA-MB-231 breast is 25.2% (inactive) and 40.1% (inactive) and 35.4% (inactive); with RXF 393 renal, 8.02% (active) and -6.66% (active) and 44.2% (inactive); with SF-268 CNS, 24.2% (inactive) and 47.3% (inactive); in the test on SF-295 CNS, -24.9% (active) and 25.7% (inactive) and 49.5% (inactive); with SF-539 CNS, 21.7% (inactive) and 23.4% (inactive) and 29.2% (inactive); with UACC-257 melanoma it was -31.3% (active) and 25.4% (inactive) and 53.5% (inactive).
On to `O=C(/C=C/c1ccccn1)c1ccccc1`, for which the growth was 86.1% (inactive) in the test on NCI-H226 lung; 88.8% (inactive) with NCI-H322M lung; 93.8% (inactive) with HOP-62 NSCLC; 26.5% (inactive) in the test on NCI-H460 lung; 78.3% (inactive) with HOP-92 NSCLC; -75.6% (active) in the test on NCI-H522 lung. Besides, the growth with A549/ATCC NSCLC was 76.3% (inactive); with 786-0 renal, 15.6% (inactive); with COLO 205 colon, 32% (inactive); in the test on DU-145 prostate, 60.5% (inactive); in the test with K-562 leukemia, 14% (inactive); with MALME-3M melanoma it was 91% (inactive). Also, the growth with MDA-MB-231 breast is 90.2% (inactive); in the test on RXF 393 renal, 90.6% (inactive); in the test on SF-268 CNS, 85.4% (inactive); in the test on SF-295 CNS it was 87.5% (inactive); in the test on SF-539 CNS, 68.5% (inactive); in the test with UACC-257 melanoma, 72.9% (inactive). In addition, the growth in the test with M14 melanoma is 42.1% (inactive).
As to `O=C(C(=Cc1ccccc1)C(=O)c1ccccc1)c1ccccc1`, the growth in the test with NCI-H226 lung was 68.4% (inactive) and 97.7% (inactive); in the test on NCI-H322M lung, 89.6% (inactive) and 110% (inactive); with HOP-62 NSCLC it was 102% (inactive); in the test with NCI-H460 lung it was 33.3% (inactive) and 96.3% (inactive); in the test with HOP-92 NSCLC it was 65.7% (inactive) and 84.3% (inactive); with NCI-H522 lung, 75.2% (inactive) and 68.9% (inactive). Moreover, the growth with A549/ATCC NSCLC is 81.6% (inactive) and 83.1% (inactive); in the test on 786-0 renal, 73.5% (inactive) and 97.3% (inactive); with COLO 205 colon it was 124% (inactive); in the test on DU-145 prostate it was 61.3% (inactive) and 102% (inactive); with K-562 leukemia it was 35.5% (inactive) and 93.8% (inactive); in the test with MALME-3M melanoma, 88.4% (inactive) and 108% (inactive). For the same compound, the growth is 70.5% (inactive) and 74.8% (inactive) in the test with MDA-MB-231 breast; 66.5% (inactive) and 98.8% (inactive) in the test with RXF 393 renal; 58.5% (inactive) and 83.3% (inactive) in the test with SF-268 CNS; 65.4% (inactive) and 97.7% (inactive) with SF-295 CNS; 72.9% (inactive) and 96.9% (inactive) in the test with SF-539 CNS; 73% (inactive) and 83.7% (inactive) in the test on UACC-257 melanoma.
On to `CCCCCC(C)c1ccc(O)c(C)c1` (stereo not given), for which the growth was 96% (inactive) with NCI-H226 lung; 99.3% (inactive) in the test on NCI-H322M lung; 98.4% (inactive) in the test on HOP-62 NSCLC; 107% (inactive) in the test on NCI-H460 lung; 98% (inactive) in the test with HOP-92 NSCLC; 88.2% (inactive) with NCI-H522 lung. Moreover, the growth was 113% (inactive) with A549/ATCC NSCLC; 93.6% (inactive) in the test with 786-0 renal; 111% (inactive) in the test on COLO 205 colon; 103% (inactive) in the test with DU-145 prostate; 90.6% (inactive) in the test with K-562 leukemia; 113% (inactive) in the test with RXF 393 renal. In addition, the growth with SF-268 CNS is 98.3% (inactive); in the test on SF-295 CNS, 95.5% (inactive); in the test with SF-539 CNS it was 103% (inactive); in the test with UACC-257 melanoma it was 99.3% (inactive).
Consider `Clc1ccc(/C=C/c2ccccn2)c(Cl)c1`, for which the growth is 97.1% (inactive) in the test with NCI-H226 lung; 85.5% (inactive) in the test on NCI-H322M lung; 96.2% (inactive) in the test with HOP-62 NSCLC; 95.2% (inactive) in the test on NCI-H460 lung; 84% (inactive) in the test on HOP-92 NSCLC; 81.2% (inactive) in the test with NCI-H522 lung. Further, the growth in the test with A549/ATCC NSCLC was 90% (inactive); in the test on 786-0 renal, 105% (inactive); in the test with COLO 205 colon, 94.7% (inactive); in the test on DU-145 prostate, 116% (inactive); in the test with K-562 leukemia it was 93.6% (inactive); in the test with MALME-3M melanoma it was 102% (inactive). Also, the growth is 85.5% (inactive) in the test on MDA-MB-231 breast; 108% (inactive) in the test with RXF 393 renal; 99% (inactive) with SF-268 CNS; 94.5% (inactive) in the test on SF-295 CNS; 89.3% (inactive) with SF-539 CNS; 99.7% (inactive) with UACC-257 melanoma. The growth in the test on M14 melanoma was 106% (inactive).
As for `OCC1OC(n2cnc3c(=S)nc[nH]c32)C(O)C1O` (stereo not given), the growth in the test with NCI-H226 lung is 100% (inactive) and 63.7% (inactive); in the test with NCI-H322M lung, 96.5% (inactive) and 62.9% (inactive); with HOP-62 NSCLC, 115% (inactive) and 53.9% (inactive); in the test with NCI-H460 lung, 113% (inactive) and 62% (inactive); in the test with HOP-92 NSCLC it was 56.6% (inactive) and 61.8% (inactive); with NCI-H522 lung, 77.3% (inactive) and 3.94% (active). For the same compound, the growth in the test on A549/ATCC NSCLC was 99.6% (inactive) and 101% (inactive); in the test with 786-0 renal, 100% (inactive) and 35.1% (inactive); in the test on COLO 205 colon, 116% (inactive) and 47.5% (inactive); with DU-145 prostate, 98.4% (inactive) and 51.9% (inactive); in the test on K-562 leukemia, 124% (inactive) and 41.6% (inactive); with MALME-3M melanoma it was 87.3% (inactive) and 53.3% (inactive). Also, the growth is 99.2% (inactive) and 61.9% (inactive) with MDA-MB-231 breast; 98.2% (inactive) and 70.2% (inactive) in the test with RXF 393 renal; 109% (inactive) and 53.9% (inactive) in the test on SF-268 CNS; 101% (inactive) and 41.7% (inactive) in the test with SF-295 CNS; 103% (inactive) and 31.8% (inactive) with SF-539 CNS; 105% (inactive) and 52.7% (inactive) with UACC-257 melanoma.
